Results reported in the supplement of paper PMC4206467.

test system: Perkinsus marinus PRA240; assay: ATP content (proliferation) relative to DMSO control; higher = more parasite growth (less inhibition); conditions: 20 µM; 4 days
Description: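 Perkinsus marinus PRA240 trophozoites (2-5x10^6 cells/ml, 100 µl, 96-well) were exposed once to MMV Malaria Box compounds at 20 µM (0.1% DMSO) in triplicate. ATP content (ATPlite bioluminescence) was read at day 4 post-exposure and normalised to DMSO + cells control wells (100% activity). Compounds were identified by joining plate and well to the Malaria Box list.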

| SMILES | ATP content |
| --- | --- |
| N=c1n(CCN2CCCCC2)c2ccccc2n1CC(=O)c1ccc(Cl)c(Cl)c1 | 111% |
| CCOC(=O)c1cnc2c(C)cccc2c1Nc1ccc(C(C)=O)cc1 | 122% |
| CN1CCN(c2ncnc3c2[nH]c2ccc(Cl)cc23)CC1 | 111% |
| CCOC(=O)C1=C(C)N=c2sc(=Cc3ccccc3O)c(=O)n2C1c1ccc(OC)c2ccccc12 (configuration not stated) | 196% |
| O=C1c2ccccc2C2=Nc3ccccc3SC(c3cccc(F)c3)C12 (configuration not stated) | 36.8% |
| Oc1c(CN2CCN(c3ccccc3F)CC2)cc(Br)c2cccnc12 | 105% |
| CCOc1ccc2nc(C)cc(Nc3ccc(Br)cc3)c2c1 | 3.75% |
| COc1ccccc1N1C(=N)SC(=Cc2ccc(OCc3ccccc3F)cc2)C1=O | 57.5% |
| Cc1ccccc1OCCSc1nc2ccc(NC(=O)c3cccs3)cc2s1 | 30.1% |
| COc1nc(Nc2ccc(C(C)C)cc2)nc(OC)n1 | 125% |
| CN(C)c1ccc(-c2nc3cc(N)ccc3[nH]2)cc1 | 0.856% |
| Cn1c(C(=O)c2cccc3ccccc23)nc2ccccc21 | 55.5% |
| CCN(CC)c1ccc(NC(=O)c2cccs2)cc1 | 64% |
| O=C(Nc1ccccc1O)c1ccc(-c2ccc(Cl)cc2Cl)o1 | 82.5% |
| O=C(Nc1ccc(-c2nc3cc(NC(=O)c4ccc(Cl)cc4)ccc3[nH]2)cc1)c1ccc(Cl)cc1 | 141% |
| O=C(NCCCN1CCC(N2CCCCC2)CC1)C1=Cc2cc(Br)ccc2OC1 | 224% |
| CCN1CCN(c2c(C(=O)c3ccccc3)cnc3cc(OC)c(OC)cc23)CC1 | 199% |
| c1ccc(C2=Nc3ccccc3N=C(c3ccccc3)c3ccccc32)cc1 | 117% |
| CCn1c(SCC(=O)Nc2cc(C(F)(F)F)ccc2Cl)nc2ccccc2c1=O | 102% |

| SMILES | ATP content |
| --- | --- |
| CCC(O)c1ccc(Br)cc1NC(=O)c1cccc(Cl)c1 (configuration not stated) | 127% |
| COc1ccc(C(=O)NC(c2ccccc2Cl)c2cc(Cl)c3cccnc3c2O)cc1 (configuration not stated) | 29.8% |
| Nc1ccc(-c2nc3cc(Cc4ccc5[nH]c(-c6ccc(N)cc6)nc5c4)ccc3[nH]2)cc1 | 135% |
| OC(CNCc1ccccc1)Cn1c2ccccc2c2ccccc21 (configuration not stated) | 105% |
| COc1ccc(C(O)(CCC(C)C)C(CN2CCOCC2)c2ccc(Cl)cc2)cc1 (configuration not stated) | 91.9% |
| Nc1nc(Nc2cccc(F)c2)nc2ccccc12 | 26% |
| O=C(Nc1cccc(C(F)(F)F)c1)c1cc(Cl)ccc1O | 2.99% |
| Cc1ccc(CN2CCC(C(=O)Nc3ccc(-c4cc5ccccc5[nH]4)cc3)CC2)o1 | 83.4% |
| Cc1cc(Nc2ccc(OCc3ccccc3)cc2)nc2cc(O)ccc12 | 4.92% |
| Cc1[nH]c(-c2ccc(F)cc2)cc1C(=O)NC1CCN(Cc2ccccc2)CC1 | 108% |
| C=CCc1c(C)nc2ccccc2c1O | 48% |
| COc1ccc(-c2cc(=O)oc3c4c(ccc23)OCN(Cc2ccc(F)cc2)C4)cc1 | 130% |
| Brc1ccc(Nc2nc3ccccc3nc2Nc2ccc(Br)cc2)cc1 | 18.3% |
| N=c1c2ccccc2nnn1-c1cccc(C(F)(F)F)c1 | 67.7% |
| CCCc1c(C)nc2ccc(Br)cc2c1O | 58.8% |
| O=C1c2ccccc2-c2nnc(-c3ccc(Br)cc3)cc21 | 67.7% |
| CCOc1cc(Cl)c(C(C)NC(=O)c2cccc(OC)c2)cc1OCC (configuration not stated) | 85.3% |
| COc1cccc(Nc2nc(NCCO)c3ccccc3n2)c1 | 77.5% |
